Reference: PubChem BioAssay (NCI)
The panel holds about 79,000 compounds, 15% with a hit somewhere; the sample as a whole holds those more often. Unmarked numbers belong to inactive results. The source made the active and inactive calls. Rule as the data show it: active = growth inhibition above about 70%; inactive = the rest.

Assay: NCI Yeast Anticancer Drug Screen. Data for the sgs1 mgt1 strain (AID 161);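 also: 0% = growth of cultures given vehicle only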
Settings: S. cerevisiae sgs1 mgt1 strain, at 50.0 µM, stronger effect = higher value
Procedure, shortened: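 Growth of a repair-deficient yeast mutant was monitored after compound treatment and expressed as inhibition relative to vehicle-treated cultures.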

Row | Structure (SMILES) | growth inhibition
1 | Cc1nc(-[n+]2nc(-c3ccccc3)nn2-c2ccccc2)sc1C | -18.9%
2 | CC(=O)[C-](C(C)=O)c1ccccc1.CC(=O)[C-](C(C)=O)c1ccccc1.CC(=O)[C-](C(C)=O)c1ccccc1.[Cl-].[Zr+4] | 0.35%
3 | O=C1NC(N/N=C\c2ccccc2)=N/C1=C/c1ccc(Cl)cc1 | 11.7%
4 | CC1(C)Oc2ccc3c(=O)cc(-c4ccc(F)cc4)oc3c2C1C(=O)O (stereo unspecified) | -12.2%
5 | C=C1C(=O)OC2/C=C(\CO)CC/C=C(\CO)CC(OC(=O)C(C)C)C12 (stereo unspecified) | -16%
6 | N#CC(=S)Nc1ccc(F)cc1 | 30.7%
7 | COC(=O)c1cnn2c1n[n+]([O-])c1ccccc12 | -33.1%
8 | Cc1ccc(OC2CC(n3cnc4ncnc(Cl)c43)OC2Oc2ccc(C)cc2)cc1 (stereo unspecified) | 13.9%
9 | c1ccc(-c2cccc3ccccc23)cc1 | 2.65%
10 | O=C(O)c1cn(C2CC2)c2cc(N3CCNCC3)c(F)cc2c1=O | -13.1%
11 | Cn1cnc2c(=O)[nH]c(=O)[nH]c21 | -43.4%
12 | COc1c2c(c3c(c1OC)c(=O)c1ccccc1n3C)OCO2 | 16.8%
13 | CCCCCCCCCC(O)CC(=O)c1c(O)cccc1O (stereo unspecified) | 82.8% (active)
14 | O=S(=O)(O)c1cc(O)c2c(O)cc(S(=O)(=O)O)cc2c1 | -21.2%
15 | CCOC(=O)C(=O)C(CCC(=O)c1ccc2ccccc2c1O)C(=O)OCC (stereo unspecified) | -2.9%
16 | CCOC(=O)COc1cc(-c2ccccc2)nc2cc(F)ccc12 | 0.25%
